Test results from the supplement of paper PMC10849652.
Targets with a hit are over-represented here; the source holds about 7,900 in all. About 0.6% of all pairs of compound and target were hits.

Experiments:
Test in all cases: log2 fold change, soluble protein after heating vs DMSO (PISA); higher = thermal stabilisation; K562 cells, 10 uM, 30 min; active = over 0.2 and 3.5 SD of the protein, either way, in both replicates (recomputed)
erlotinib = compound: C#Cc1cccc(Nc2ncnc3cc(OCCOC)c(OCCOC)cc23)c1 [erlotinib]
Method in brief: (§1)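 K562 cells at 2×10^6 cells/mL were treated with 10 μM compound for 30 min. Aliquots were heated for 3 min across 48°C-58°C, pooled, and extracted in PBS with 0.5% NP-40 at 4°C; soluble protein was the supernatant after 21,000xg for 90 min. Soluble protein was quantified by TMTpro 16plex LC-MS/MS with channel sums equalised, and reported as log2 fold change in thermal stability against DMSO controls, with values from duplicates.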

[1] = compound: C/C(=N\NC(=O)C1=CC(=CC=C1)S(=O)(=O)N2CCOCC2)/C3=C(C=CC(=C3)Cl)O
Method in brief: as §1

[2] = compound: C1=CC(=C(C=C1Cl)C2=NC3=NC=CN=C3C(=N2)NC4=CC=NC=C4)F
Method in brief: as §1

[3] = compound: C1=CC(=CC=C1C2=NC3=C(N2)C=C(C=C3)C(=O)N)OC4=CC=C(C=C4)Cl
Method in brief: as §1

[4] = compound: C1=CC2=C(C=CC(=C2)/C=C\3/C(=O)NC(=NCC4=CC=CS4)S3)N=C1
Method in brief: as §1

[5] = compound: C1=CC2=NC=CN=C2C=C1/C=C/3\C(=O)NC(=O)S3
Method in brief: as §1

[6] = compound: C1=CC=C(C=C1)C2=NC(=C(N2)C3=CC=NC=C3)C4=CC(=C(C=C4)Cl)O
Method in brief: as §1

[7] = compound: C1=CC=C2C(=C1)C3=NNC4=CC=CC(=C43)C2=O
Method in brief: as §1

[8] = compound: C1CCN(C1)C(=O)NC2=CC=CC(=C2)NC3=NC=C(C(=N3)NCCC4=CN=CN4)Br
Method in brief: as §1

[9] = compound: C1CN(CCC1(CC2=CC=C(C=C2)Cl)N)C3=NC=NC4=C3C=CN4
Method in brief: as §1

IRAK-1-4 Inhibitor I = compound: C1COCCN1CCN2C3=CC=CC=C3N=C2NC(=O)C4=CC(=CC=C4)[N+](=O)[O-] [IRAK-1-4 Inhibitor I]
Method in brief: as §1

ibrutinib = compound: C=CC(=O)N1CCC[C@@H](n2nc(-c3ccc(Oc4ccccc4)cc3)c3c(N)ncnc32)C1 [ibrutinib]
Method in brief: as §1

[10] = compound: CC(=O)c1cnc2ccc(-c3cc(Cl)c(O)c(Cl)c3)nc2c1N[C@H]1CC[C@H](CN(C)C)CC1
Method in brief: as §1

ralimetinib = compound: CC(C)(C)Cn1c(N)nc2ccc(-c3[nH]c(C(C)(C)C)nc3-c3ccc(F)cc3)nc21 [ralimetinib]
Method in brief: as §1

[11] = compound: CC(C)(O)CC(=O)NCCn1ccc2ncnc(Nc3ccc(Oc4cccc(C(F)(F)F)c4)c(Cl)c3)c21
Method in brief: as §1

[12] = compound: CC(C)C1=C2N=C(C=C(N2N=C1)NCC3=CC=CC=C3)NCCCCCCN
Method in brief: as §1

[13] = compound: CC(C)C[C@@H](C=O)NC(=O)[C@H](CC(C)C)NC(=O)[C@H](CC(C)C)NC(=O)OCc1ccccc1
Method in brief: as §1

pinometostat = compound: CC(C)N(C[C@H]1O[C@@H](n2cnc3c(N)ncnc32)[C@H](O)[C@@H]1O)[C@H]1C[C@@H](CCc2nc3cc(C(C)(C)C)ccc3[nH]2)C1 [pinometostat]
Method in brief: as §1

[14] = compound: CC1=C(C(CC(=O)N1)C2=CC=C(C=C2)C(F)(F)F)C(=O)NC3=C(C=C4C(=C3)C=NN4)F
Method in brief: as §1

[15] = compound: CC1=C(C2=C(C=C1)C(=O)C3=CC=CC=C3N2CCCN)C
Method in brief: as §1

Measured: log2 fold change

ARL2BP (UniProt Q9Y2Y0)
Sequence of UniProt Q9Y2Y0 (Q9Y2Y0 whole entry, looked up): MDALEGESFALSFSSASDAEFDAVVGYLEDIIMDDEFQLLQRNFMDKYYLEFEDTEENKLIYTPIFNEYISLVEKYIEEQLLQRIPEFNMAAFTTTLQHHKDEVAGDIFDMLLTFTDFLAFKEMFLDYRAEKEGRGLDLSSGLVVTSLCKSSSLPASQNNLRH
inactive: erlotinib -0.048 | [1] 0.014 | [2] 0.041 | [3] -0.02 | [4] 0.093 | [5] 0.104 | [6] 0.037 | [7] -0.047 | [8] -0.008 | [9] -0.072 | IRAK-1-4 Inhibitor I -0.053 | ibrutinib -0.009 | [10] 0.03 | ralimetinib 0.01 | [11] -0.127 | [12] -0.269 | [13] -0.011 | pinometostat -0.037 | [14] -0.002 | [15] -0.028

BRK1 isoform 2 (UniProt Q8WUW1)
inactive: erlotinib -0.115 | [1] 0.003 | [2] 0.279 | [3] 0.04 | [4] 0.027 | [5] 0.072 | [6] 0.051 | [7] -0.02 | [8] -0.08 | [9] -0.037 | IRAK-1-4 Inhibitor I -0.026 | ibrutinib -0.004 | [10] -0.045 | ralimetinib -0.037 | [11] -0.018 | [12] 0.058 | [13] -0.053 | pinometostat -0.157 | [14] 0.064 | [15] 0.145

ARPP19 (UniProt P56211)
inactive: erlotinib -0.01 | [1] 0.003 | [2] 0.076 | [3] -0.032 | [4] -0.061 | [5] 0.041 | [6] 0.026 | [7] 0.014 | [8] -0.024 | [9] -0.018 | IRAK-1-4 Inhibitor I 0.052 | ibrutinib -0.009 | [10] 0 | ralimetinib 0.048 | [11] -0.051 | [12] 0.048 | [13] -0.071 | pinometostat -0.157 | [14] 0.069 | [15] -0.074

BTAF1 (UniProt O14981)
Sequence of UniProt O14981 (O14981 whole entry, looked up): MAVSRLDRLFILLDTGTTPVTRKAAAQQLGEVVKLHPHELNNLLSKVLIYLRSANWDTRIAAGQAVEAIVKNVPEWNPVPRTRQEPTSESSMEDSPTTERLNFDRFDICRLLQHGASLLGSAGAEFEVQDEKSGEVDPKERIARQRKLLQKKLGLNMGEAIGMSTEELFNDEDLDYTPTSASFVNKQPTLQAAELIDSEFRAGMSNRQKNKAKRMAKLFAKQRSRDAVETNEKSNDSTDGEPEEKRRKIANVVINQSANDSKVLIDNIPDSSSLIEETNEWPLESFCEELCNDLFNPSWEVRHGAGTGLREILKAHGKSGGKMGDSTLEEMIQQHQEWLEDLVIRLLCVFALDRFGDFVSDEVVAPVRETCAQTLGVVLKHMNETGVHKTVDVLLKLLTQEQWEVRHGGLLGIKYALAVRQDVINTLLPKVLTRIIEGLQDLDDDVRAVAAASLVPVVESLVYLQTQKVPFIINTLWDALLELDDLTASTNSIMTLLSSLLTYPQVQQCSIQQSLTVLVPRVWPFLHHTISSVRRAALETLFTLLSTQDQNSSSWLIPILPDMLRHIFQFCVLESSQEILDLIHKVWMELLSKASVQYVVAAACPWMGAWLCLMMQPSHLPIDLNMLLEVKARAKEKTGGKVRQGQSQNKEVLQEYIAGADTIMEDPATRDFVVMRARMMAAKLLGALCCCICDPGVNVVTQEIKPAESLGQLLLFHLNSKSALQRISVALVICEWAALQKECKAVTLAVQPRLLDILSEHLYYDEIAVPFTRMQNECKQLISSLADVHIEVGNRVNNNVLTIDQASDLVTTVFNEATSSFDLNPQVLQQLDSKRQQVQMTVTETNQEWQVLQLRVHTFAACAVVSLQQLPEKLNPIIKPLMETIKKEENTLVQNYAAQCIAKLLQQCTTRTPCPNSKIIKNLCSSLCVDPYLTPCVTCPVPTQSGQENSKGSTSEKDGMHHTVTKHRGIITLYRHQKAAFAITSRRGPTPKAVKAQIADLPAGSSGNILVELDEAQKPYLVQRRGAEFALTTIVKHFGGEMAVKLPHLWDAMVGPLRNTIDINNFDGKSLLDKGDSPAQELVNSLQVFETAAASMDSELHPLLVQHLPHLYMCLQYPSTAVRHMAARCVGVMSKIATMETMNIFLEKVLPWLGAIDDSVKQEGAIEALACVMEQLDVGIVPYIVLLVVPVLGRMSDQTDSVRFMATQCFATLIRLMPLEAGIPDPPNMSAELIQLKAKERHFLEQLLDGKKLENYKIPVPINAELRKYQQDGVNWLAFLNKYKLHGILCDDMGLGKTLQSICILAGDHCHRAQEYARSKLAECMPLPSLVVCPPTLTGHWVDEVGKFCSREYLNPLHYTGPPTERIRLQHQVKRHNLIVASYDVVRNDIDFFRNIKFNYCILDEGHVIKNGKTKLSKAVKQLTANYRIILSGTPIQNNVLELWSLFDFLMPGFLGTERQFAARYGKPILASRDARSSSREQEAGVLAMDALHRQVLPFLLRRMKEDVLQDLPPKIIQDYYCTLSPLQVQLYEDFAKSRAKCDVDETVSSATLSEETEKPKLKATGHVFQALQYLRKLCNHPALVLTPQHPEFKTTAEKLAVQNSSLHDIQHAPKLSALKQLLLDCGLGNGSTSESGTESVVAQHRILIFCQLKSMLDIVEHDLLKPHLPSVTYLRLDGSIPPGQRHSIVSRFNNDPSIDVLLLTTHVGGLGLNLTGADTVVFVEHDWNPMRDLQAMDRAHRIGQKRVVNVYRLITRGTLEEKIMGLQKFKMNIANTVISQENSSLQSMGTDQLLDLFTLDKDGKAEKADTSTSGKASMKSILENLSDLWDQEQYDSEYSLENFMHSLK
inactive: erlotinib 0.04 | [1] 0.078 | [2] 0.072 | [3] 0.005 | [4] 0.048 | [5] -0.006 | [6] -0.038 | [7] -0.032 | [8] 0.011 | [9] 0.05 | IRAK-1-4 Inhibitor I 0.021 | ibrutinib 0.029 | [10] 0.022 | ralimetinib -0.043 | [11] -0.168 | [12] -0.131 | [13] 0.01 | pinometostat -0.011 | [14] 0.003 | [15] -0.087

ACAD9 (UniProt Q9H845)
Sequence of UniProt Q9H845 (Q9H845 whole entry, looked up): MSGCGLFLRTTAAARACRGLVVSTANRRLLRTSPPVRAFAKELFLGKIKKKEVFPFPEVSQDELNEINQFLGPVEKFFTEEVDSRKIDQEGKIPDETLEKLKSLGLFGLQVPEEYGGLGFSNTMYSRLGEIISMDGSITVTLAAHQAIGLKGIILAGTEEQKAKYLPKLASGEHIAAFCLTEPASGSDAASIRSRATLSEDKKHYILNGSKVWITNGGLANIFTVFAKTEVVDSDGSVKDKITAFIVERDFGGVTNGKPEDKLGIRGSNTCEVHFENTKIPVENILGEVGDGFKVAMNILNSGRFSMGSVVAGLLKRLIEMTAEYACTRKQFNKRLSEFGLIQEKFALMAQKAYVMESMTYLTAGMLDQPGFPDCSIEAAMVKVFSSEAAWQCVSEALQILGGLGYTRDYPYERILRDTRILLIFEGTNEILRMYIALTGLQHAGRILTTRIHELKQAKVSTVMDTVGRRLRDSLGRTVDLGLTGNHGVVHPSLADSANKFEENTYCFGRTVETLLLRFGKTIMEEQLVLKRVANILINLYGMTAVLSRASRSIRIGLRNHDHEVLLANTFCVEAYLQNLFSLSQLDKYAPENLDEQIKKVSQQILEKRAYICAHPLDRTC
inactive: erlotinib -0.002 | [1] 0.025 | [2] 0.054 | [3] 0.015 | [4] 0.035 | [5] 0.032 | [6] 0.026 | [7] -0.002 | [8] -0.002 | [9] 0.029 | IRAK-1-4 Inhibitor I 0.01 | ibrutinib 0.005 | [10] -0.041 | ralimetinib -0.034 | [11] 0.007 | [12] 0.002 | [13] -0.036 | pinometostat -0.028 | [14] -0.012 | [15] 0.028

ATG4B isoform 2 (UniProt Q9Y4P1)
inactive: erlotinib -0.008 | [1] 0.078 | [2] 0.017 | [3] 0.178 | [4] 0.118 | [5] 0.089 | [6] 0.143 | [7] -0.046 | [8] -0.087 | [9] -0.033 | IRAK-1-4 Inhibitor I 0.127 | ibrutinib -0.038 | [10] -0.102 | ralimetinib 0.134 | [11] -0.194 | [12] -0.299 | [13] -0.137 | pinometostat -0.013 | [14] -0.031 | [15] 0.114

ALDH1B1 (UniProt P30837)
inactive: erlotinib 0 | [1] 0.073 | [2] 0.066 | [3] 0.081 | [4] 0.062 | [5] -0.009 | [6] 0.044 | [7] 0.065 | [8] -0.028 | [9] 0.043 | IRAK-1-4 Inhibitor I 0.051 | ibrutinib 0.031 | [10] -0.009 | ralimetinib -0.004 | [11] -0.072 | [12] 0.132 | [13] -0.01 | pinometostat -0.022 | [14] -0.054 | [15] 0.221

APOB (UniProt P04114)
inactive: erlotinib 0.062 | [1] 0.008 | [2] 0.042 | [3] -0.024 | [4] -0.018 | [5] 0.05 | [6] 0.046 | [7] -0.011 | [8] 0.018 | [9] -0.174 | IRAK-1-4 Inhibitor I 0.042 | ibrutinib -0.012 | [10] 0.045 | ralimetinib -0.239 | [11] -0.295 | [12] -0.438 | [13] 0.403 | pinometostat -0.171 | [14] 0.066 | [15] 0.021

BRD8 (UniProt Q9H0E9)
Sequence of UniProt Q9H0E9 (Q9H0E9 whole entry, looked up): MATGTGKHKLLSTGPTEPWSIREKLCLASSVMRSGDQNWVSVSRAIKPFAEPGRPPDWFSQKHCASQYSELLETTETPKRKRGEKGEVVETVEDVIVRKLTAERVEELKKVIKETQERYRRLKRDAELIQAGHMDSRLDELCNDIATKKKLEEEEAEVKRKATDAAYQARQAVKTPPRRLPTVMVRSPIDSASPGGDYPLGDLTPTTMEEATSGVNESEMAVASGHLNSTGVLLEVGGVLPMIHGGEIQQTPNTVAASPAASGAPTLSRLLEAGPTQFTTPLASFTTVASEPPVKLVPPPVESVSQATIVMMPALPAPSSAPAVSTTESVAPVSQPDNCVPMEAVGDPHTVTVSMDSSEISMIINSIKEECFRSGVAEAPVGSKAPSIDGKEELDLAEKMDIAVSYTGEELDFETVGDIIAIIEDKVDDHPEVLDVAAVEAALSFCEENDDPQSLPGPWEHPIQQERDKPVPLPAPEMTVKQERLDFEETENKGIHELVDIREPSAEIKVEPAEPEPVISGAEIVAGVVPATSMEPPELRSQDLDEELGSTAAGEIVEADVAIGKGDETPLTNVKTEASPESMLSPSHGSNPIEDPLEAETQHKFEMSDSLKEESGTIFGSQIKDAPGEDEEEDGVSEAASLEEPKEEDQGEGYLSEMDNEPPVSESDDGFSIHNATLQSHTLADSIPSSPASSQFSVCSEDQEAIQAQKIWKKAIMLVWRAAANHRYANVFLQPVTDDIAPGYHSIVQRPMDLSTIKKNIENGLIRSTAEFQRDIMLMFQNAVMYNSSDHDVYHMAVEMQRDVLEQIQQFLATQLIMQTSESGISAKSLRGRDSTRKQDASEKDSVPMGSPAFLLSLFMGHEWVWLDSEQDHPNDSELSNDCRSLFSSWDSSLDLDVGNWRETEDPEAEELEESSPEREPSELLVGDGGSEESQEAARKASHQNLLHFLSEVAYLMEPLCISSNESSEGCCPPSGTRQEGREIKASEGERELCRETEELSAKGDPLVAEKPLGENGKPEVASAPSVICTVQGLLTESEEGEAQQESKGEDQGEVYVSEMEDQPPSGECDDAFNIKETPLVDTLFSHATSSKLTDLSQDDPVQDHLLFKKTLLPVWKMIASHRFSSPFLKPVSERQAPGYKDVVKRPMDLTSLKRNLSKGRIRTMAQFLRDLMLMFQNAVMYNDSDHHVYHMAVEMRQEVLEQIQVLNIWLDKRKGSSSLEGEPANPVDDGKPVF
inactive: erlotinib -0.057 | [1] -0.036 | [2] -0.067 | [3] 0.068 | [4] -0.005 | [5] 0.037 | [6] -0.074 | [7] -0.064 | [8] 0.016 | [9] -0.058 | IRAK-1-4 Inhibitor I 0 | ibrutinib -0.014 | [10] -0.009 | ralimetinib -0.022 | [11] -0.012 | [12] -0.013 | [13] 0.098 | pinometostat 0.001 | [14] 0.03 | [15] -0.019

ATAD1 (UniProt Q8NBU5)
inactive: erlotinib 0.037 | [1] 0.036 | [3] 0.021 | [4] 0.054 | [5] -0.022 | [6] 0.059 | [7] 0.123 | [8] 0 | [9] -0.006 | IRAK-1-4 Inhibitor I -0.007 | ibrutinib 0.011 | [10] -0.081 | [11] -0.083 | [12] -0.077 | [13] 0.038 | pinometostat 0.041 | [14] -0.083 | [15] 0.054
active: [2] 0.295 | ralimetinib 0.238

BPHL (UniProt Q86WA6)
Sequence of UniProt Q86WA6 (Q86WA6 whole entry, looked up): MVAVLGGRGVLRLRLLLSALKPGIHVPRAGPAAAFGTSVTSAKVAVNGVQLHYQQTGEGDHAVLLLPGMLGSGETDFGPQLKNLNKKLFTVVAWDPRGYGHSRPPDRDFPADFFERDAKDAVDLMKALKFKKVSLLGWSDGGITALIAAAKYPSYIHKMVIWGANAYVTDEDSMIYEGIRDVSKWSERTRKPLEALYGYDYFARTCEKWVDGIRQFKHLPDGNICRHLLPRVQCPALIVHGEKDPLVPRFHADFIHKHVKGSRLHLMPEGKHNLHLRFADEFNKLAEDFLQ
inactive: erlotinib -0.016 | [1] 0.053 | [2] 0.057 | [3] -0.016 | [4] 0.142 | [5] 0.058 | [6] -0.028 | [7] 0.02 | [9] 0.182 | IRAK-1-4 Inhibitor I 0.009 | ibrutinib -0.062 | [10] -0.034 | ralimetinib -0.045 | [11] -0.023 | [12] 0.123 | [13] 0.071 | pinometostat 0.061 | [14] 0.016 | [15] -0.244
active: [8] -0.38

AKT2 (UniProt P31751)
inactive: erlotinib 0.014 | [1] 0.096 | [2] 0.094 | [3] 0.027 | [4] 0.068 | [5] -0.023 | [6] 0.019 | [7] 0.028 | [8] -0.068 | [9] 0.144 | IRAK-1-4 Inhibitor I -0.013 | ibrutinib -0.033 | [10] -0.039 | ralimetinib -0.015 | [11] -0.027 | [12] -0.179 | [13] 0 | pinometostat -0.016 | [14] 0.023 | [15] -0.011

ACSF3 (UniProt Q4G176)
Sequence of UniProt Q4G176 (Q4G176 whole entry, looked up): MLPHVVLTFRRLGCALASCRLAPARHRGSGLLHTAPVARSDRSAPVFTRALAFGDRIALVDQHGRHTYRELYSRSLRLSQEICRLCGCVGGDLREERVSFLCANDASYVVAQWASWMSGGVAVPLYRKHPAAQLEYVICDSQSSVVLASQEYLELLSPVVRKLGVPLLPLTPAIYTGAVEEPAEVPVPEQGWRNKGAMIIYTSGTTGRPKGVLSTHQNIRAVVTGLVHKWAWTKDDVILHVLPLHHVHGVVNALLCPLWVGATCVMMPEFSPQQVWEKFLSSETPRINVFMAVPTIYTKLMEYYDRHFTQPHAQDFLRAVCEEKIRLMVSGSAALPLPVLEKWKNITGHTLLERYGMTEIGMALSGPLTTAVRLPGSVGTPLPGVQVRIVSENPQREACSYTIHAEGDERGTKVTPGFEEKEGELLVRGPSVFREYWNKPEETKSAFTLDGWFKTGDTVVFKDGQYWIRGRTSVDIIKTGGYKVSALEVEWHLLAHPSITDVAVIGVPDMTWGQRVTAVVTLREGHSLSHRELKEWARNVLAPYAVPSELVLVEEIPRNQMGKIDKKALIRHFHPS
inactive: erlotinib 0.07 | [1] -0.066 | [2] 0.057 | [3] -0.155 | [4] -0.104 | [5] 0.04 | [6] 0.028 | [7] 0.022 | [8] -0.001 | [9] -0.038 | IRAK-1-4 Inhibitor I 0.05 | ibrutinib -0.088 | [10] -0.129 | ralimetinib -0.004 | [11] -0.063 | [12] -0.138 | [13] 0.077 | pinometostat 0.011 | [14] -0.061 | [15] 0.023

ACTR1B (UniProt P42025)
inactive: erlotinib -0.13 | [1] -0.048 | [2] -0.145 | [3] 0.041 | [4] 0.02 | [5] 0.002 | [6] -0.037 | [7] -0.017 | [8] -0.02 | [9] 0.011 | IRAK-1-4 Inhibitor I 0.066 | ibrutinib 0.003 | [10] -0.041 | ralimetinib 0.07 | [11] -0.065 | [12] 0.042 | [13] -0.071 | pinometostat 0.003 | [14] -0.099 | [15] -0.013

ALDH18A1 (UniProt P54886)
active: [11] -0.497
inactive: erlotinib 0.016 | [1] 0.092 | [2] 0.089 | [3] -0.084 | [4] -0.007 | [5] -0.204 | [6] -0.093 | [7] -0.091 | [8] -0.015 | [9] -0.057 | IRAK-1-4 Inhibitor I 0 | ibrutinib -0.098 | [10] 0 | ralimetinib -0.057 | [12] -0.269 | [13] 0 | pinometostat -0.053 | [14] -0.059 | [15] 0.184

ABHD11 (UniProt Q8NFV4)
Sequence of UniProt Q8NFV4 (Q8NFV4 whole entry, looked up): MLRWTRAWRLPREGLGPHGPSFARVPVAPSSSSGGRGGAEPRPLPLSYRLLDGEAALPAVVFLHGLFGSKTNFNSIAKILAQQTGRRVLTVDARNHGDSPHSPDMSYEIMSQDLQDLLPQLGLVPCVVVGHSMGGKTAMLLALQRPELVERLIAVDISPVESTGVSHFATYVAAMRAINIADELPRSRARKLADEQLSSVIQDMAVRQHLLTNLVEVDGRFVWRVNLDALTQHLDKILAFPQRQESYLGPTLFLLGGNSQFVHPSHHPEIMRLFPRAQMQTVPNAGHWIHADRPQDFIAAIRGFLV
inactive: erlotinib 0.03 | [1] -0.041 | [2] 0.078 | [3] -0.033 | [4] 0.113 | [5] -0.067 | [6] 0.045 | [7] 0.043 | [8] -0.079 | [9] 0.01 | IRAK-1-4 Inhibitor I -0.031 | ibrutinib 0.031 | [10] -0.007 | ralimetinib -0.123 | [11] -0.006 | [12] -0.043 | [13] 0.068 | pinometostat -0.027 | [14] -0.016 | [15] 0.026
